Data on 21 compounds can be found in PubChem BioAssay AID743144 (Broad Institute, 2013).

Molecules are shown by their SMILES. Measured potencies and affinities stand elsewhere. Results filed as inconclusive are left out. Activity calls are given as the source filed them. No rule for the calls is given here.

The test is described as follows: cytotoxicity in COV362 ovarian cancer cells, dose response, cytotoxicity control for PAX8 inhibitor project, cell-based, plate reader, dry powder, SA12 (AID 743144). The settings on record: series mostly up to 35 µM.
For `C[C@@H]1CN([C@@H](C)CO)S(=O)(=O)c2ccc(C#C[C@@H](C)O)cc2O[C@H]1CN(C)Cc1ccc(-c2ccccc2)cc1`, the compound was called inactive.
Consider `O=C(Nc1ccc(OCC(F)(F)C(F)F)c(C(F)(F)F)c1)c1ccccc1O`, for which the result was inactive.
For the compound `N#C[C@@H]1[C@H](c2ccc(-c3ccccc3F)cc2)[C@@H](CO)N1C(=O)Cc1ccccc1`, the outcome was inactive.
For `COc1ccc(S(=O)(=O)Nc2ccc3c(c2)CC(=O)N([C@@H](C)CO)C[C@H](C)[C@@H](CN(C)Cc2ccc(C(F)(F)F)cc2)O3)cc1`, the outcome was inactive.
Under `N#C[C@H]1N[C@H](CO)[C@@H]1c1ccc(C#Cc2ccccc2F)cc1` stands “inactive”.
As to `C[C@@H]1CN([C@H](C)CO)C(=O)CCCn2nncc2CO[C@H]1CN(C)Cc1ccc(Oc2ccccc2)cc1`, the compound was called inactive.
As to `O=C1/C(=C/c2cccc(Br)c2)SC(=S)N1CCC(=O)N(CCO)c1ccccc1`, the outcome was inactive.
Regarding `CCN(CC(=O)Nc1c(F)cccc1F)C(=O)c1cc(S(=O)(=O)N(C)C)ccc1N1CCCC1`, the result was inactive.
In the case of `O=C1/C(=C/c2ccccc2)SC(=S)N1CC(=O)N1CCCCC1c1cccnc1` (stereo unspecified), the compound was called inactive.
For the compound `N#C[C@H]1[C@@H](c2ccc(C3=CCCC3)cc2)[C@@H](CO)N1C(=O)NC1CCCCC1`, the call was inactive.
Regarding `C[C@H](CO)N1C[C@H](C)[C@@H](CN(C)S(=O)(=O)c2ccc(Cl)cc2)OCCCC[C@H](C)Oc2ccc(NS(=O)(=O)c3ccccc3)cc2C1=O`, the outcome was inactive.
With `COCC(=O)N1[C@H](CO)[C@H](c2ccc(-c3cccnc3)cc2)[C@@H]1C#N`, the outcome was inactive.
Under `Cc1ccc(S(=O)(=O)CC(CN2CCCCC2)N2CCCCC2)cc1` (stereo unspecified) stands “inactive”; under `CC(=O)N1CCOc2ccc(S(=O)(=O)N3CCN(c4cccc(C(F)(F)F)c4)CC3)cc21`, “inactive”; under `COc1cccc(-c2ccc([C@H]3[C@@H](CO)N(C(=O)Cc4ccccc4)[C@H]3C#N)cc2)c1`, “inactive”.
With `C[C@H]1CN([C@@H](C)CO)C(=O)Cc2cc(NC(=O)NC3CCCCC3)ccc2O[C@@H]1CN(C)Cc1ccc(-c2ccccc2)cc1`, the compound was called inactive.
Under `CC(C)c1cc(C(=O)OCC(=O)N2CCN(C(=O)c3ccco3)CC2)c(O)c(C(C)C)c1` stands “inactive”.
Regarding `COc1cccc(C#Cc2ccc([C@@H]3[C@@H](C#N)N(C(=O)C4CCCC4)[C@@H]3CO)cc2)c1`, the outcome was inactive.
Turning to `COc1ccc(S(=O)(=O)Nc2ccc3c(c2)CC(=O)N([C@@H](C)CO)C[C@@H](C)[C@@H](CN(C)Cc2ccc(-c4ccccc4)cc2)O3)cc1`, the call was inactive.
As for `N#C[C@@H]1[C@@H](c2ccc(C3=CCCCC3)cc2)[C@@H](CO)N1C(=O)NC1CCCCC1`, the result was inactive.
As to `N#C[C@@H]1[C@@H](c2ccc(-c3cccc(F)c3)cc2)[C@H](CO)N1C(=O)NC1CCCC1`, the call was inactive.
